# Data from PubChem BioAssay (NCI).
# The panel holds about 83,000 compounds, 20% with a hit somewhere; the sample as a whole holds those more often.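 Percent growth is the endpoint: 0 to 100 indicates growth inhibition (40 means 60% inhibition), 0 means no net growth, and negative values indicate cell death.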 A number with no mark means an inactive call. Activity calls are given as the source filed them. The calls were made as follows: active = growth percent below 10; inactive = the rest.
# Test system: MDA-MB-468 breast
# Test: NCI-60 one-dose screen, 48 h (100 = growth as untreated, 0 = no growth, -100 = all killed)
# Details: 10 µM unless noted
row,SMILES,growth
1,CCN(CC)c1ccc2cc(C(Nc3ccc(Br)c(C(F)(F)F)c3)c3nnnn3C(C)(C)C)c(=O)oc2c1 (stereo not given),118%
2,c1ccc2cc(Cn3c(-c4ccc5ccccc5c4)[n+](Cc4ccc5ccccc5c4)c4ccccc43)ccc2c1,-42.9% (active)
3,CCN(CCO)CC(=O)c1cc(Cl)cc(Cl)c1Cl,110%
4,O=C(CN1C(=O)CCC1=O)Nc1ncc(Cc2ccc(F)cc2)s1,109%
5,O=C(Cc1nc2cc(Cl)c(Cl)cc2nc1CC(=O)c1ccccc1)c1ccccc1,-55% (active)
6,O=C(c1cc(-c2ccc(Cl)cc2)nc2ccccc12)N1N=C(c2ccccc2)CC1c1cc(-c2ccccc2)nn1-c1ccccc1 (stereo not given),89.6%
7,COc1cc(OC)cc(-c2ccc(-c3ccc(C(=N)N)cn3)o2)c1,-69.9% (active)
8,COc1cc(Cl)cc(-c2nn(C(=O)NS(=O)(=O)c3ccccc3)cc2-c2ccncc2)c1,89%
9,Nc1ccc(-c2ccc(N)c(Br)c2)cc1Br,19.8%
10,Cc1ccc(NC(=O)Nc2ccc(Nc3ncnc4sc5c(c34)CCOC5)cc2)cc1Cl,102%
11,CCOC(=O)c1cc2c(n1Cc1cc(OC)cc(OC)c1)-c1oncc1CC2,-14.1% (active)
12,Clc1ccc([I+]c2ccc(Cl)cc2Cl)c(Cl)c1,-37.9% (active)
13,COCCn1cc(-c2csc(-c3cn(C)c4ccc(Br)cc34)n2)c2cccnc21,54.8%
14,COc1cccc(-c2nn(-c3ccccc3)cc2-c2ccnc(NCCCO)c2)c1,23.8%
15,COc1cccc(C2(C)Nc3ccccc3-c3nc4ccccc4n32)c1 (stereo not given),109%
16,O=S(=O)(NCCNc1nccc(-c2c(-c3ccc(F)c(O)c3)nc3sccn23)n1)c1ccc(Cl)cc1,19.5%
17,CCC(=O)OCc1ccc(OC)cc1,87.3%
18,CC(C)(Cl)CCC1=C(Cl)C(=O)c2ccccc2C1=O,-43.5% (active)
19,CCOc1ccc2c(c1)/C(=C\C=C\C1CC(C)C3CC(OCC)CCC3N1CC)CC(C)N2CC (stereo not given),-37.3% (active)
20,COc1cccc(CCNc2ncnc3c2ncn3Cc2nnc3c4ccccc4c(Cl)nn23)c1,57.4%

row,SMILES,growth
1,Cc1ccc(N2CCN(C(C)C(N)=O)CC2)cc1 (stereo not given),109%
2,COc1cc(-c2cc3ncccc3c3nc(N)c4cccnc4c23)cc(OC)c1OC,-3.2% (active)
3,COc1ccc2c(c1)nnn1c3ncccc3c(N=O)c21,-87.8% (active)
4,CCOC(=O)n1cc(C2=C(c3ccc(OC)c(OC)c3)COC2=O)c2ccccc21,-41.8% (active)
5,NC(=S)N=Nc1c(O)c2ccccc2c2ccccc12,88.3%
6,COc1ccc(/C=C2/CN(C(=O)c3ccc(C)cc3)C/C(=C\c3ccc(OC)cc3)C2=O)cc1,74.1%
7,CC(C)C[C@H](C(=O)O)N(C)C(=O)[C@@H]1CCCN1C(=O)[C@H](C)OC(=O)[C@H](CCC(N)=O)NC(=O)[C@@H]1CCC(=O)N1,107%
8,Cn1cc(-c2nnc(N)nc2-c2cn(C)c3ccc(F)cc23)c2cc(F)ccc21,99.8%
9,CC[C@]12C=CCN3CC[C@@]4(c5ccc(OC)cc5N(C)[C@H]4[C@@](O)(C(=O)OC)[C@@H]1OC(=O)CCC(=O)O[C@H]1CC[C@H]4[C@@H]5CCC6=CC(=O)CC[C@@H]6[C@H]5CC[C@]14C)[C@@H]32,-30.2% [100 µM] (active)
10,c1csc(C2=NN3C(C2)c2ccccc2OC3c2ccncc2)c1 (stereo not given),103%
11,CC(=O)c1c([Si](C)(C)C)c2cc(C#N)ccn2c1C(=O)c1ccc(Br)cc1,79.9%
12,CN1CCN(c2ccc(N3Cc4ccccc4OC4=C3C(=O)c3c(O)ccc(O)c3C4=O)cn2)CC1,-60.1% (active)
13,CCn1c(=S)sc2c(Nc3ccc(F)cc3)nc(-c3cccnc3)nc21,79.8%
14,CCN(CC)CCCCCCNc1cccc2cc(Br)cnc12,77%
15,FC(F)(F)Oc1cccc(-c2cc(NCCCCCCNc3cc(-c4cccc(OC(F)(F)F)c4)nc4ccc(N5CCCC5)cc34)c3cc(N4CCCC4)ccc3n2)c1,-68.1% (active)
16,Cc1[nH]c(C(=O)Nc2ccc(S(=O)(=O)N3CCCCC3)cc2OCCOCCOCCOCCOCCOCCOCCOCCOCCOc2cc(S(=O)(=O)N3CCCCC3)ccc2NC(=O)c2[nH]c(C)c3c2CCCCC3=O)c2c1C(=O)CCCC2,-11.1% (active)
17,COC(=O)[C@]1(C)CCC[C@]2(C)[C@H]3C[C@H]4C(C(C)C)=C[C@]3(CC[C@H]21)[C@@H]1C(=O)CC[C@H](OCCC#N)[C@@H]14,70.5%
18,Cc1c(C)c([N+](=O)[O-])c(C)c([N+](=O)[O-])c1C,97.6%
19,Nc1ccc(N=Nc2ccccc2)cc1[N+](=O)[O-],-6.35% (active)
20,COC(=O)[C@H](CCCCNC(=O)OCc1ccccc1)NC(=O)[C@@H](NC(=O)Nc1cc(C(F)(F)F)cc(C(F)(F)F)c1)C(C)C,-12.9% [100 µM] (active)
